# Compound activity from PubChem BioAssay.
# Rows were chosen to be rich in hits. Some 2.4% of all compounds tested hit in one or more screens of this group.
# POLK inh – inhibitors of human DNA polymerase kappa; Q9UBT6; purified Pol kappa, fluorescent DNA synthesis assay, 10 min; Potency, µM (doses to about 107 µM), for the others: at the highest dose activity, negative = inhibition, usual class: inhibitors; 400,000 compounds, 0.53% hits; AID 588579; note: % is set by controls: 0 for no effect and ±100 for the full control effect
#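 Here, compound and 10 nM enzyme are combined for 15 min at room temperature; adding 50 nM substrate (final) starts DNA synthesis, tracked by fluorescence at 0 and 10 min against buffer-only wells.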
# Pol eta inh – blocks human DNA polymerase eta activity; AID 588591; Q9Y253; 390,000 compounds, 1.2% hits; recombinant Pol eta, fluorescent DNA replication assay; Potency, µM (highest dose often 114 µM), for the others: at the highest dose activity change, negative = inhibition, actives largely listed as inhibitors; note: % is set by controls: 0 for no effect and ±100 for the full control effect
#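 Pol eta (10 nM) was preincubated with compounds for 15 min at room temperature, after which fluorescent replication substrate (50 nM final) was added to start the reaction. Fluorescence was read kinetically at 0 and 10 min.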
# POLI inh – DNA polymerase iota (human) inhibition; Pol iota fluorescent replication assay, 10 min; Potency, µM (highest dose often 115 µM), without a hit: top-dose activity, negative = inhibition, actives largely listed as inhibitors; 390,000 compounds, 1% hits; AID 588590
#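 Fluorescent replication assay read twice, at 0 min and 10 min after adding 50 nM (final) substrate. Enzyme (10 nM) and compounds were first incubated 15 min at room temperature; enzyme-free buffer wells were negative controls.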
# APEX1 inh – inhibitors of human APE1 endonuclease. P27695. recombinant APE1, TAMRA/BHQ-2 abasic DNA cleavage fluorescence. Potency, µM (series often up to 65.8 µM), inactives show at the highest dose activity change, negative = inhibition, usual class: inhibitors. 350,000 compounds, 0.35% hits. AID 2517;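 note: plate controls were vehicle for no effect and reference inhibitor for full effect; nearly all actives have a fitted effect of over 55% in size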
#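 Quantitative HTS: incision of a TAMRA/BHQ-2 double-stranded substrate bearing a tetrahydrofuran abasic site by 0.75 nM APE1 raises fluorescence. Substrate 50 nM final, added after 15 min compound preincubation at room temperature; progress as third-minus-first kinetic read difference.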
# GLS inh – glutaminase GLS (human) inhibition; O94925; GLS enzymatic activity, qHTS titration; Potency, µM (series often up to 45.5 µM), inactives show at the highest dose activity change, negative = inhibition, actives largely listed as inhibitors; 410,000 compounds, 0.21% hits; AID 624170; note: % is set by controls: 0 for no effect and ±100 for the full control effect
# Target sequence (O94925 whole entry, looked up): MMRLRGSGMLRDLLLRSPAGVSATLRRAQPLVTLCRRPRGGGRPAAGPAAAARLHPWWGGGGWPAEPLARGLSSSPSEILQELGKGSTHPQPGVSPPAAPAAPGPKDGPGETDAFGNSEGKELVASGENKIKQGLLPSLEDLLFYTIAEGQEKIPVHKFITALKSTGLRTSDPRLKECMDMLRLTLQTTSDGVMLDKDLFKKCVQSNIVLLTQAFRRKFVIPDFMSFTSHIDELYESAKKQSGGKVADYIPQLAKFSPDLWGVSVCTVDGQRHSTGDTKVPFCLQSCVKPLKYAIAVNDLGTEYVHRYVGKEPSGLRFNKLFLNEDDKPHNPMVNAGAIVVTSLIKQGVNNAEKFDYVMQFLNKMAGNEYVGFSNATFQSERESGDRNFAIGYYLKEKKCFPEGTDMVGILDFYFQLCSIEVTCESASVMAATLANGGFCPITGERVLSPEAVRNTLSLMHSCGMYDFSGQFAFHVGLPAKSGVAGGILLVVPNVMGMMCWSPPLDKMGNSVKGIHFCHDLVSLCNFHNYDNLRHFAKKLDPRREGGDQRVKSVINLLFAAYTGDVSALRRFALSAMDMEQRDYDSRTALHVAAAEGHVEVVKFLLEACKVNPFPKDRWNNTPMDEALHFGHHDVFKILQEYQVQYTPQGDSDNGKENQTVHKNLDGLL
#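 Assay buffer: 45 mM KH2PO4 pH 8.2, 0.02% Tween-20. hKGA acts on L-glutamine (1 mM solution added); product glutamate is reported by an oxidase/peroxidase Amplex Red coupling, with fluorescence taken at baseline and 30 min.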
# Pol beta inh – blocks human DNA polymerase beta activity. Potency, µM (series often up to 114 µM), for inactives: at the top dose activity change, negative = inhibition, most hits filed as inhibitors. Pol beta primer extension/strand displacement, fluorescence kinetic. 340,000 compounds, 1.3% hits. AID 485314. P06746; note: % is set by controls: 0 for no effect and ±100 for the full control effect
#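 Reaction started by 50 nM substrate onto compound-treated Pol beta (10 nM, 15 min preincubation, room temperature); plates read at 0 min and 10 min. Normalized concentration-effect data fitted by four-parameter Hill equation.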
# Active calls of the source: *; ? = inconclusive; / = no result shown; ! = a repeat was not active; [ ] = another dose, or the depositor's remark. Calls come from the whole dose curve; as a rule, active = well fitted curve in the direction sought with a large enough effect; inconclusive = small, poorly fitted or top-dose-only effect, or another doubt; inactive = no such curve, though single readings can be large; an effect the other way counts as inactive or inconclusive. Potency is the fitted concentration of half-maximal effect.
SMILES,POLK inh,Pol eta inh,POLI inh,APEX1 inh,GLS inh,Pol beta inh
Cc1cccc(C(=O)Nc2ccc(C(=O)N/N=C/c3cccnc3)cc2)c1,-8%,-14%,37%,45%,-5%,18%
O=C1CCC/C1=C/Nc1ccc2c(c1)OCO2,-3%,5%,22%,-6%,/,25µM*
COc1cc2cc(C(=O)N/N=C/c3ccc(F)cc3)[nH]c2cc1OC,-39%,?,?,-30%,1%,?
CN(Cc1ccco1)C(=O)CSc1nn2c(=O)c(C(C)(C)C)nnc2s1,-24%,79µM*,?,-21%,-11%,/
Cc1ccc(F)c(C2C3C=CCC(c4ccccc4)C3C(=O)N2Cc2ccccc2)c1 (stereo unspecified),-25%,/,-11%,-5%,/,/
O=C(COc1ccc2oc(-c3ccccc3)cc(=O)c2c1)NCc1ccco1,-17%,?,?,?,1%,22µM*
CCCCNC(=O)CSc1nc2cc3c(cc2c(=O)n1CCCC(=O)NCc1ccc2c(c1)OCO2)OCO3,-5%[60.1 µM],-5%,89µM*,/,5%,38%
Cn1c(=O)oc2cc(S(=O)(=O)Nc3ccc(C(=O)O)cc3)ccc21,-19%,89µM*,?,/,-14%,?
CNc1c([N+](=O)[O-])cnn1-c1ccccc1F,3%,-17%,17%,15%,-2%,-2%
Cc1ccccc1Cn1cc(S(=O)(=O)CC(=O)Nc2nccs2)c2ccccc21,-6%[60.1 µM],-2%,20%,-4%,1%,?
O=C(CSC1=NCCS1)Nc1nc2c(s1)CCCC2,-16%,-11%,-8%,-3%,6%,56µM*
CN(C)c1ccc(CN(C(=O)/C=C/c2ccco2)C2CCS(=O)(=O)C2)cc1 (stereo unspecified),-4%,-2%,167%,15%,-10%,30%
O=C(O)CC[C@H](NC(=O)c1ccccc1C(=O)O)C(=O)O,/,-3%[57.1 µM],9%[58.9 µM],-1%,/,15%[57.1 µM]
COc1ccc(NC(=O)c2cc3cccc(OC)c3oc2=Nc2ccc(C(=O)O)cc2)cc1OC,-37%,14µM*,-8%,?,6.3µM*,?
CN1CCN(CCCNc2nc3ccccc3c3nc(-c4ccccc4)nn23)CC1,-2%,9%,18%,/,2%,/
CCC(C(=O)NC1C(=O)N2C(C(=O)O)=C(CSc3nnc(C)s3)CSC12)c1ccccc1 (stereo unspecified),-29%,?,-27%,9%,-8%,/
CC1=CC(c2ccccc2)n2nc(N3C(=O)c4ccccc4C3=O)nc2N1 (stereo unspecified),45µM*,-19%,7%,-7%,16%,-16%
CC(=O)N[C@@H](CC(=O)O)C(=O)N[C@@H](CCC(=O)O)C(=O)O,?,/,/,3.5µM*!,15%,/
CC(=O)Nc1cccc(NC(=O)CSc2ccc(-c3sc(-c4ccccc4)nc3C)nn2)c1,?,-19%,?,/,9%,5.6µM*
O=C(CNS(=O)(=O)c1ccc(Br)cc1)OCc1cc(=O)n2cc(Br)ccc2n1,/,/,/,-3%,/,35µM*
CCOc1cc(/C=C2\SC(=S)N(Nc3ccccc3)C2=O)ccc1O,?,?,?,?,19%,13µM*
COCCN(C(=O)c1cc2c(s1)CCCCC2)c1c(N)n(CC(C)C)c(=O)[nH]c1=O,11%,-8%,11%,-2%,-4%,/
COCCn1c(SCC(=O)NC2CC2)nnc1-c1ccco1,2%,-3%,11%,48%,5%,11%
O=C1CCCC2(O)C1C(c1cccc(Br)c1)NC(=O)N2Cc1ccccc1 (stereo unspecified),12%[60.1 µM],-10%,-8%,-1%,1%,-3%[57.1 µM]
